Laboratory results from ChEMBL document CHEMBL2218924, “A broad activity screen in support of a chemogenomic map for kinase signalling research and drug discovery” (Biochem J, 2013).

Experiments:
[1] = target: T1, CDK3/cyclin E (Homo sapiens) (UniProt P24864+O96020+Q00526); conditions: at 1 µM
[2] = target: T1, CDK3/cyclin E (Homo sapiens); conditions: at 10 µM
[3] = target: T2, Cyclin-dependent kinase 5/CDK5 activator 1 (Homo sapiens) (UniProt Q00535+Q15078); conditions: at 1 µM
[4] = target: T2, Cyclin-dependent kinase 5/CDK5 activator 1 (Homo sapiens); conditions: at 10 µM
[5] = target: T2, Cyclin-dependent kinase 5/CDK5 activator 1 (Homo sapiens); conditions: at 1 µM; remark: listed apart in the source
[6] = target: T2, Cyclin-dependent kinase 5/CDK5 activator 1 (Homo sapiens); conditions: at 10 µM; remark: listed apart in the source
[7] = target: T3, CDK6/cyclin D3 (Homo sapiens) (UniProt P30281+Q00534); conditions: at 1 µM
[8] = target: T3, CDK6/cyclin D3 (Homo sapiens); conditions: at 10 µM
[9] = target: T4, Cyclin-dependent kinase 7/ cyclin H (Homo sapiens) (UniProt P51946+P50613); conditions: at 1 µM
[10] = target: T4, Cyclin-dependent kinase 7/ cyclin H (Homo sapiens); conditions: at 10 µM
[11] = target: T5, CDK9/cyclin T1 (Homo sapiens) (UniProt O60563+P50750); conditions: at 1 µM
[12] = target: T5, CDK9/cyclin T1 (Homo sapiens); conditions: at 10 µM
[13] = target: T6, Serine/threonine-protein kinase Chk1 (Homo sapiens) (UniProt O14757); conditions: at 1 µM
T6 sequence (whole entry): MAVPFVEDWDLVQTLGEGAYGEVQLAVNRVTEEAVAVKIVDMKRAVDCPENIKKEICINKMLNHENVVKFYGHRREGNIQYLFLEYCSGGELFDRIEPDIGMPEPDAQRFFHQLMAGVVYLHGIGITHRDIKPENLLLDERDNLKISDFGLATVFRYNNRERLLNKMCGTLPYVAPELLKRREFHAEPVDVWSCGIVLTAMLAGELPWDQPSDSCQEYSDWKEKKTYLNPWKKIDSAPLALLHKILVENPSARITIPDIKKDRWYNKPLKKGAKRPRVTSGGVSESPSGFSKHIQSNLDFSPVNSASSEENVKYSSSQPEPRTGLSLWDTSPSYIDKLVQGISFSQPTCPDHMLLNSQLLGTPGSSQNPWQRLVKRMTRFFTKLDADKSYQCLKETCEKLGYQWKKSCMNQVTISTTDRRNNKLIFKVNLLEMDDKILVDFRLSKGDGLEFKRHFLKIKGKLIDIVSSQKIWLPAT

[14] = target: T6, Serine/threonine-protein kinase Chk1 (Homo sapiens); conditions: at 10 µM
[15] = target: Serine/threonine-protein kinase Chk2 (Homo sapiens) (UniProt O96017); conditions: at 1 µM
Serine/threonine-protein kinase Chk2 (Homo sapiens), sequence (O96017 whole entry, canonical isoform): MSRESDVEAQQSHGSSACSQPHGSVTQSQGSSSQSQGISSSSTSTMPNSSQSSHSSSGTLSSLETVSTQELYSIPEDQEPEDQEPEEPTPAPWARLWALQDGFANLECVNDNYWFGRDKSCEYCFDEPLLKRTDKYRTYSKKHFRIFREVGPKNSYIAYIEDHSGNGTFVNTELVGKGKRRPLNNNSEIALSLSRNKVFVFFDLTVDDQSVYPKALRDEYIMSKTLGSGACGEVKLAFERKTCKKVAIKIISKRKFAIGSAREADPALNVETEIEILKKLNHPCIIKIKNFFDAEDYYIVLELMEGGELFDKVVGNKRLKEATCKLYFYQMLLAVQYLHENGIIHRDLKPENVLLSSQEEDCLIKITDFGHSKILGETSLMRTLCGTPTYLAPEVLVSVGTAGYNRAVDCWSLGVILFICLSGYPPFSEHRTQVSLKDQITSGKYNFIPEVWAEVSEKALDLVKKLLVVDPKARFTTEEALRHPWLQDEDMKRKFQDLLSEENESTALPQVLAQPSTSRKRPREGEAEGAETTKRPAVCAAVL

[16] = target: Serine/threonine-protein kinase Chk2 (Homo sapiens) (UniProt O96017); conditions: at 10 µM
[17] = target: Casein kinase I isoform gamma-1 (Homo sapiens) (UniProt Q9HCP0); conditions: at 1 µM
Casein kinase I isoform gamma-1 (Homo sapiens), sequence (Q9HCP0 whole entry, looked up, canonical isoform): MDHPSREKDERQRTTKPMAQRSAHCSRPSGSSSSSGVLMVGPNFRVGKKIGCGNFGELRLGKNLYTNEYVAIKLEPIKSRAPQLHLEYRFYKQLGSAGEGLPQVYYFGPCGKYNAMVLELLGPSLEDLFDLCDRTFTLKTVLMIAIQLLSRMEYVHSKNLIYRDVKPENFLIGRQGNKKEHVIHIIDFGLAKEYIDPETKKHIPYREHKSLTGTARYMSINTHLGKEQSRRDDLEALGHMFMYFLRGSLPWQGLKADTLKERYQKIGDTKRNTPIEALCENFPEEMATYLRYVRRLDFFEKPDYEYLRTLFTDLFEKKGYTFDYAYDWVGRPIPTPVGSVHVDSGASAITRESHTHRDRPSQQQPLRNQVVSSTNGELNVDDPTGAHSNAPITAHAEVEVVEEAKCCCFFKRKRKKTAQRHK

[18] = target: Casein kinase I isoform gamma-1 (Homo sapiens) (UniProt Q9HCP0); conditions: at 10 µM
[19] = target: Casein kinase I isoform delta (Homo sapiens) (UniProt P48730); conditions: at 1 µM
Casein kinase I isoform delta (Homo sapiens), sequence (P48730 whole entry, looked up, canonical isoform): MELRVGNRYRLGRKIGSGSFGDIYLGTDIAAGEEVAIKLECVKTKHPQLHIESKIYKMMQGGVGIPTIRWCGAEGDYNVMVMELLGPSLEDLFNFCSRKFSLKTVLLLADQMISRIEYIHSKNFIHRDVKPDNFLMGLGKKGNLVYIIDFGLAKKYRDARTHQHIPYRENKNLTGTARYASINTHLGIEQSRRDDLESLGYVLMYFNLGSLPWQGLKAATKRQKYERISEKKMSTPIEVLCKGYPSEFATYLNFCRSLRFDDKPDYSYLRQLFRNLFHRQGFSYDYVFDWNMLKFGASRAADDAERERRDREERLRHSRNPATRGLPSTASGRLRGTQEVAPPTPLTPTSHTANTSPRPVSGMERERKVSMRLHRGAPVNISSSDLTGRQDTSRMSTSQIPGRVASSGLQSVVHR

[20] = target: Casein kinase I isoform delta (Homo sapiens) (UniProt P48730); conditions: at 10 µM

T1 sequence (O96020 whole entry, looked up): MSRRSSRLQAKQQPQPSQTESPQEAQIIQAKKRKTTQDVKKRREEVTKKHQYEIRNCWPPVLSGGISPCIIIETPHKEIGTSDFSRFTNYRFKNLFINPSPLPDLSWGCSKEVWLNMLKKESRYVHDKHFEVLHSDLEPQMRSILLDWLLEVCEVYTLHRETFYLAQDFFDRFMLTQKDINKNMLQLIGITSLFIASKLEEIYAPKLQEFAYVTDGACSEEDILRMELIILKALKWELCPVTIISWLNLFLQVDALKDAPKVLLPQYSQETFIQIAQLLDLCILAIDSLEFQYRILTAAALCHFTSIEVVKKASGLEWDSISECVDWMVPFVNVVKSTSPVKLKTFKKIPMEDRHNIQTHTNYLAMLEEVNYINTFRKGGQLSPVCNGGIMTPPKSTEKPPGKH
T1 sequence (P24864 whole entry, looked up): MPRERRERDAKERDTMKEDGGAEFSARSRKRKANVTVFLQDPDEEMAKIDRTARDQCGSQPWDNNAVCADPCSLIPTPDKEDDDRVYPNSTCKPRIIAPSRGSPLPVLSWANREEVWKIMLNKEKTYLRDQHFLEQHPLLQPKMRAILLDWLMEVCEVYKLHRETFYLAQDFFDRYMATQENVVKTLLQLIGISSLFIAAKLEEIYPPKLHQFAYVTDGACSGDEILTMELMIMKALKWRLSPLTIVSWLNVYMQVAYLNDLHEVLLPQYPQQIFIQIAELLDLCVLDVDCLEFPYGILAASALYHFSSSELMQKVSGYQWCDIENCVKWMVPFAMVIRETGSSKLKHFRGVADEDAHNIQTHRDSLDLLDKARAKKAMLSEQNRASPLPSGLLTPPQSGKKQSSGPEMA
T1 sequence (Q00526 whole entry, looked up): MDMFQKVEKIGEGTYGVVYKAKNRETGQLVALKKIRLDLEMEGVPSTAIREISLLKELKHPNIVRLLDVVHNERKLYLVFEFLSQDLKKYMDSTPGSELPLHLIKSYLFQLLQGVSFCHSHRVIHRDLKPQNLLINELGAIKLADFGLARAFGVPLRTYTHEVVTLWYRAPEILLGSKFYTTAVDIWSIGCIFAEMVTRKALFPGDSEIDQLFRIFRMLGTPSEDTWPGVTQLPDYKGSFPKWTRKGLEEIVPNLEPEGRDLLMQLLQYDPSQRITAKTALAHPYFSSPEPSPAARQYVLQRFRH

SMILES	residual activity [1]	residual activity [2]	residual activity [3]	residual activity [4]	residual activity [5]	residual activity [6]	residual activity [7]	residual activity [8]	residual activity [9]	residual activity [10]	residual activity [11]	residual activity [12]	residual activity [13]	residual activity [14]	residual activity [15]	residual activity [16]	residual activity [17]	residual activity [18]	residual activity [19]	residual activity [20]
COc1cc2ncnc(Nc3ccc(NC(=O)c4ccccc4)cc3)c2cc1OC	107%	97%	105%	99%	101%	101%	111%	102%	97%	102%	111%	100%	97%	99%	34%	8%	92%	78%	79%	69%
O=C1Nc2cc(Br)ccc2/C1=C1/Nc2ccccc2/C1=N\O	0%	1%	6%	10%	2%	9%	40%	5%	34%	13%	32%	42%	45%	19%	18%	3%	64%	73%	51%	17%
c1ccc(-c2n[nH]c3c2oc2ccccc23)cc1	98%	41%	67%	27%	77%	31%	75%	30%	84%	91%	88%	78%	86%	89%	85%	57%	87%	73%	75%	33%
O=C1c2ccccc2-[n+]2ccc3c([nH]c4ccccc43)c21	87%	81%	72%	82%	108%	82%	87%	82%	99%	83%	86%	92%	94%	87%	77%	75%	98%	81%	79%	77%
O=Nc1c(-c2c(O)[nH]c3ccccc23)[nH]c2ccccc12	5%	0%	3%	2%	5%	1%	16%	5%	42%	16%	26%	11%	65%	30%	13%	2%	57%	19%	14%	4%
O=C1NC(=O)c2c1c1c3ccccc3[nH]c1c1[nH]c3cc(Br)ccc3c21	88%	77%	55%	62%	83%	68%	87%	58%	99%	94%	82%	76%	77%	47%	33%	30%	104%	88%	92%	90%
Ic1cccc(CSc2nnc(-c3ccncc3)o2)c1	70%	57%	5%	4%	8%	3%	80%	73%	93%	72%	75%	87%	57%	49%	72%	65%	101%	84%	83%	75%
COc1ccc(OC)c2c(=S)c3ccccc3[nH]c12	92%	73%	97%	58%	105%	67%	90%	85%	123%	87%	95%	83%	108%	88%	106%	68%	99%	77%	101%	74%
Cn1cc(/C=C2\C(=O)Nc3ccc(S(N)(=O)=O)cc32)c2ccccc21	69%	34%	42%	17%	33%	34%	93%	56%	13%	4%	62%	55%	16%	7%	4%	1%	88%	52%	93%	59%
Nc1nc(Nc2ccc(S(N)(=O)=O)cc2)nn1C(=S)Nc1c(F)cccc1F	-2%	0%	-2%	-1%	-2%	-1%	19%	3%	2%	-2%	0%	-1%	0%	-1%	4%	0%	4%	1%	59%	16%
Cc1nc(-c2ccccc2)c(-c2ccncc2)o1	92%	91%	96%	94%	129%	93%	110%	86%	105%	96%	111%	98%	102%	98%	91%	72%	111%	82%	44%	8%
O=C(Nc1cccc(Nc2cc(Nc3cccc(C(F)(F)F)c3)ncn2)c1)C1CC1	100%	77%	89%	63%	101%	57%	94%	69%	88%	80%	85%	62%	89%	86%	97%	74%	85%	66%	85%	54%
Oc1n[nH]c2nnc(-c3c(-c4ccccc4)nn4ccccc34)cc12	84%	87%	96%	103%	105%	82%	89%	83%	89%	86%	90%	99%	93%	81%	19%	11%	94%	83%	84%	54%
CC(=O)O/N=C1\C(=C2\C(=O)Nc3cc(Br)ccc32)Nc2ccccc21	12%	2%	35%	10%	60%	9%	91%	54%	78%	45%	63%	51%	95%	65%	71%	26%	99%	82%	78%	48%
